Key:
[1] = test system: LEGO organoid PTCC (PTEN-/-; TP53-/-; CDKN2A-/-; CDKN2B-/-); experiment: bioluminescence (viable cell) signal fold change after vs before treatment, normalised to DMSO (ratio); higher = more tumour cell growth / less inhibition; conditions: 10 µM; treatment time 6 days
Experimental: (§1)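 Luc2-labelled iPSC-derived glioblastoma-like organoids (LEGOs, genotypes PT = PTEN-/-;TP53-/-, PTCC = plus CDKN2A/B-/-, PTN = plus NF1-/-) were treated with 10 uM drug for 6 days (applied every other day) at 37 C. Bioluminescence imaging was done before treatment and 2 days after the last dose. BLI signals were normalised to the DMSO control on the same day and then to the pre-treatment signal (N=3).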

[2] = test system: LEGO organoid PTN (PTEN-/-; TP53-/-; NF1-/-); experiment: as above; conditions: 10 µM; treatment time 6 days
Experimental: as §1

In the case of `CCCOc1ccc(S(=O)(=O)NCCC2CCCN2C)cc1-c1nc2c(CCC)nn(C)c2c(=O)[nH]1` (configuration not stated) [Udenafil], the bioluminescence [1] is reported as 1.32 and the bioluminescence [2] is reported as 1.09.

With `Cl.NCC(=O)CCC(=O)O` [5-Aminolevulinic acid hydrochloride] the bioluminescence [1] was 2.27 and the bioluminescence [2] was 1.19.

`Nc1nc(Cl)nc2c1ncn2[C@H]1C[C@H](O)[C@@H](CO)O1` [Cladribine] gave a bioluminescence [1] of 1.17 and a bioluminescence [2] of 1.05.

`CCc1nc(N)nc(N)c1-c1ccc(Cl)cc1` [Pyrimethamine] was tested, and the bioluminescence [1] was 1.06 and the bioluminescence [2] was 0.803.

In the case of `CCOC(=O)N1CC\C(CC1)=C1\c2ccc(Cl)cc2CCc2cccnc12` [Loratadine], the bioluminescence [1] is reported as 1.05 and the bioluminescence [2] is reported as 1.36.

In the case of `C/C=C(/C)C(=O)O[C@H]1C(C)=C[C@]23C(=O)[C@@H](C=C(CO)[C@@H](O)[C@]12O)[C@H]1[C@@H](C[C@H]3C)C1(C)C` [Ingenol Mebutate], the bioluminescence [1] is reported as 1.37 and the bioluminescence [2] is reported as 2.33.

`Cc1cn([C@H]2C[C@H](N=[N+]=[N-])[C@@H](CO)O2)c(=O)[nH]c1=O` [Zidovudine] was tested, and the bioluminescence [1] was 1.35 and the bioluminescence [2] was 3.76.

`Cl.N=C(N)NC(=O)Cc1c(Cl)cccc1Cl` [Guanfacine hydrochloride] was tested, and the bioluminescence [1] was 1.24 and the bioluminescence [2] was 0.496.

Work on `Cl.OC(CCN1CCCC1)(c1ccccc1)C1CCCCC1` (configuration not stated) [Procyclidine hydrochloride] yielded a bioluminescence [1] of 0.919 and a bioluminescence [2] of 0.656.

For `CN(C)CCCN1c2ccccc2CCc2ccc(Cl)cc21.Cl` [Clomipramine hydrochloride], the bioluminescence [1] was 0.71 and the bioluminescence [2] was 1.5.

In the case of `O=C(NC1CCN(CCCCC2(C(=O)NCC(F)(F)F)c3ccccc3-c3ccccc32)CC1)c1ccccc1-c1ccc(C(F)(F)F)cc1` [Lomitapide], the bioluminescence [1] is reported as 0.124 and the bioluminescence [2] is reported as 0.

Source: the supplement of paper PMC10811239
